Bioassay records as filed in PubChem BioAssay.
TAR Tat displ – HIV-1 TAR-Tat binding disruption | HIV-1 TAR RNA, Tat peptide displacement FRET; active compounds read high | z-score (concentration not given with the values) | actives 0.6% (n = 100,000) | AID 1259389; active means z-score of 3 or more in at least 2 runs
CDC25B CDK2 inh – human CDC25B-CDK2/CyclinA binding inhibition; AID 1259370; z-score (test concentration not listed); P30305+P24941; actives 0.72% (n = 94,000); HTRF CDC25B-CDK2/CyclinA binding, anti-His/anti-Flag; active compounds read high; in the data active means z-score above about 3.2
* hit, by the source's call; . = no result shown; ! = not active in a repeat. Hits are enriched below; roughly 0.93% of the tested compounds scored in any of these assays.

SMILES	TAR Tat displ	CDC25B CDK2 inh
COc1ccc(-c2noc(-c3cc(-c4ccc5ccccc5c4)n[nH]3)n2)cc1OC	-1.22	.
COc1ccc2[nH]c(=O)cc(C(=O)O)c2c1	12.6*	0.85
CCNc1cc(N2CCCC(C)C2)c2noc3c2c1C(=O)c1ccccc1-3 (configuration not stated)	4.55*	-0.57
Cc1cc2oc(C(=O)Nc3ccc(S(=O)(=O)Nc4onc(C)c4C)cc3)cc(=O)c2cc1C	4.43*	-0.43
CC(=O)N1c2ccc(S(=O)(=O)N3c4ccccc4CC3C)cc2CC1C (configuration not stated)	0.07	.
O=C(Nc1nccs1)c1cc(-c2ccc3c(c2)OCCO3)on1	0.03	0.69
O=C(Cc1ccccc1)N(c1ccc2oc(=O)sc2c1)S(=O)(=O)c1ccccc1	0.43	-1.94
CC12OC(C(Br)C1Br)C1C(=O)OC(=O)C12 (configuration not stated)	.	6.07*
CCOc1ccc(N(C)S(=O)(=O)c2cc3[nH]c4c(c3cc2CC)C(=O)CC(C)(C)C4)cc1	1.01	.
CC1CC(C)CN(C(=O)CCS(=O)(=O)c2ccc3c(c2)n(C)c(=O)c(=O)n3C)C1 (configuration not stated)	2.63	-2.4
O=C(CSc1nnc(-c2ccco2)c(-c2ccco2)n1)Nc1cnc2ccccc2c1	25.5*	0.46
CC1CCCCN1C(=O)CSc1nc(-c2ccco2)nc2cc(=O)[nH]n12 (configuration not stated)	1.22	.
COc1cc(-c2nc(-c3ccccc3)c(-c3ccccc3)[nH]2)ccc1O	.	-0.82
O=C(/C=C/c1cccs1)NC(=S)Nc1ccccc1	.	8.26*
Brc1ccc(C2=Nn3c(nnc3-c3ccccc3)SC2)s1	.	-1.44
CCCS(=O)(=O)N1CCCc2ccc(NS(=O)(=O)c3ccc(OC)cc3OC)cc21	5.99*	.
O=C1c2ccccc2-c2onc3c(N4CCOCC4)cc(Nc4ccc5c(c4)OCCO5)c1c23	-6.16	1.68
COc1ccc(-c2noc(CSc3nnc(C)n3-c3cccc(C)c3)n2)c(OC)c1	5.87	-1.54
CN(Cc1ccccc1)c1nnc(NC(=O)Nc2ccc3c(c2)OCCO3)s1	3.63	-0.57
O=C(O[C@@H]1Cc2c(O)cc(O)cc2O[C@@H]1c1ccc(O)c(O)c1)c1cc(O)c(O)c(O)c1	29.2*	.
COC(=O)c1cc2oc3ccccc3c2n1CC(=O)NCc1ccco1	8*	4.12
CN(C)c1cc(N2CCCCC2)c2c3c(onc13)-c1ccccc1C2=O	-1.57	-0.64
CCCCN1C(=O)C(O)(CC(=O)c2ccc(C(C)C)cc2)c2ccccc21 (configuration not stated)	-0.21	-0.27
CCN(CC)C(=O)CSc1cn(CC(=O)N2CC(C)OC(C)C2)c2ccccc12 (configuration not stated)	0.23	.
COC(=O)c1cc(NC(=O)c2ccc3ccccc3c2)cc(C(=O)OC)c1	.	-1.96
SMILES	TAR Tat displ	CDC25B CDK2 inh
COc1cc(OC)cc(C(=O)Nc2nc3c(s2)Cc2cc(OC)ccc2-3)c1	-0.26	-0.69
O=C(Nc1ccc2c(c1)nc1n2CCN(C2CCCCC2)C1)c1ccco1	31.1*	7.11*
COc1cc2c(=O)n(CC3CCCO3)c(=O)n(CC(N)=O)c2cc1OC (configuration not stated)	-0.21	0.51
Cc1sc2ncnc(NCc3ccc4c(c3)OCO4)c2c1C	0.1	-1.96
Cc1noc2ncnc(N3CCC(C(=O)NCCCN4CCOCC4)CC3)c12	1.67	.
COc1ccc(C2CC(=O)N3CN(Cc4ccco4)CSC3=C2C#N)cc1OC (configuration not stated)	1.08	5.5*
Cc1ccccc1Nc1nc2ccccc2c2nncn12	1.98	-2.12
Fc1cccc(Nc2ncnc3onc(-c4ccc(Cl)cc4)c23)c1	17.6*	.
O=c1c(O)cc([C@H]2Oc3cc(O)cc(O)c3C[C@H]2O)cc2c([C@H]3Oc4cc(O)cc(O)c4C[C@H]3O)cc(O)c(O)c12	17.8*	.
COc1cc(/C=c2\sc3nc4ccccc4n3c2=O)ccc1OCc1cc2c(cc1Cl)OCO2	.	-2.81
Cc1ccc2[nH]c(=O)c(CN(C(C)C)S(=O)(=O)c3ccccc3)cc2c1	19.1*	-2.77
COc1ccc(Cn2c(=S)[nH]c3c(sc4ccccc43)c2=O)cc1	.	0.02
CCCN(CCC)CCNC(=O)C1=C(C)C(=O)OC12CCN(C(C)=O)CC2	0.39	.
CC1(C)Cc2nc3oc4c(=O)n(CCCc5ccccc5)cnc4c3cc2CO1	0.74	.
CCOC(=O)c1ccc(NC(=S)NC(NC(=O)c2ccccc2Br)C(Cl)(Cl)Cl)cc1 (configuration not stated)	.	1.84
COc1ccc(-c2onc(C)c2C)cc1S(=O)(=O)Nc1ccc2c(c1)OCCO2	0.19	.
CCOC(=O)c1c(N)sc(C)c1C	0.93	-0.25
COc1ccc(C2CC(=O)N3CN(CCCc4ccccc4)CSC3=C2C#N)cc1OC (configuration not stated)	0.56	5.85*
CCC(C(=O)NCc1cccs1)n1nc(C)c2sc3ccccc3c2c1=O (configuration not stated)	4.03*	-2.66
O=C1Cc2cc(S(=O)(=O)NCc3ccccc3)ccc2N1	1.4	.
N#CC1=C2SCN(Cc3ccccc3)CN2C(=O)CC1c1cccc(F)c1 (configuration not stated)	1.06	4.89*
Cc1ccc(Nc2c(-c3cc(C)c(C)cc3C)c(=O)c2=O)cc1C	1.23	.
O=C(NC(NC(=S)Nc1ccccc1Br)C(Cl)(Cl)Cl)c1ccccc1 (configuration not stated)	.	1.16
O=C(Nc1cc(Cl)ccc1O)C1CC(c2cccc(Br)c2)=NO1 (configuration not stated)	-4.18	-1.61
CCCCN1C(=O)C(O)(CC(=O)c2ccccc2)c2ccccc21 (configuration not stated)	-1.56	11.8*
SMILES	TAR Tat displ	CDC25B CDK2 inh
COCCCNC(=O)C1=C(C)C(=O)OC12CCN(S(=O)(=O)c1cccs1)CC2	0.49	.
Cc1nc(N=Nc2ccc(C(=O)O)cc2)c(COP(=O)(O)O)c(C=O)c1O	.	-2.46
COCCNC(=S)Nc1ccc2nc3c4ccccc4c4ccccc4c3nc2c1	.	11*
CC1CN(c2nc(N3CCCCC3)nc(N)c2[N+](=O)[O-])CC(C)O1 (configuration not stated)	1.09	.
O=S1(=O)C[C@H](NCc2cccnc2)[C@@H](S(=O)(=O)c2ccc(Cl)cc2)C1	-0.38	-0.75
COc1ccc(Oc2ccc([N+](=O)[O-])cc2-c2nc(-c3ccccn3)no2)cc1	.	-1.48
CSc1ccc(C2C(C#N)=C(N)Oc3c2ccc2ccccc32)cc1 (configuration not stated)	-0.49	-0.13
COc1nc2ccc(C)cc2cc1-c1noc(-c2ccncc2)n1	0.7	-12.6
CC(C)Nc1cc(N2CCN(C)CC2)c2noc3c2c1C(=O)c1ccccc1-3	9.65*	1.5
O=c1cc2nc(-c3ccco3)nc(SCc3cc(=O)n4nc(C5CCCCC5)sc4n3)n2[nH]1	3.34*	.
COc1ccc(C(=O)CSc2ccc(-c3cccs3)nn2)cc1	0.45	.
CCN1CCN(c2cc(NC(C)C)c3c4c(onc24)-c2ccccc2C3=O)CC1	5.74*	-1.75
COc1cccc(C2CC(=O)N3CN(Cc4ccco4)CSC3=C2C#N)c1 (configuration not stated)	-0.78	15.2*
CN(C)c1ccc(C(O)C(=O)c2cccs2)cc1 (configuration not stated)	0.09	0.08
Cc1nonc1NC(=O)N1CCOCC1	1.34	-1.39
N[C@@H](Cc1ccc(O)c(O)c1)C(=O)O	23.5*	0.41
Oc1ccccc1CN(Cc1ccccc1)Cc1ccccc1	0.39	-0.68
O=c1cc(-c2ccccc2)[nH]c(=S)[nH]1	.	-1.05
